From PubChem BioAssay
Only some compounds are listed: those with a hit (about 21% of all), similar ones and a draw of the others.
NS1 function inh – blocks influenza NS1 protein function. 0.4% of 270,000 active. Potency, µM (titrated, usually from 46.1 µM); calls by dose curve; also: actives are rising curves; nearly all actives have a fitted effect of over 50% in size
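A cell-based growth assay was used: compounds that relieve NS1-induced slow growth of budding yeast raise OD600. Assay medium was yeast nitrogen base with ammonium sulphate and -URA supplement, pH 6.0, with 2% galactose.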
Pf growth 96h – inhibits malaria parasite growth, 96 h. P. falciparum luciferase reporter growth, 96 h. AID 504834. 6.9% of 320,000 active. Potency, µM (top dose mostly 28.7 µM), usual class: inhibitors
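Parasite growth measured via integrated firefly luciferase reporter in P. falciparum. Infected erythrocytes at 2% hematocrit, 0.05% parasitemia final were treated 96 hours at 37 C under 5% CO2, and luminescence was read.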
Shiga toxin inh – blocks Shiga toxin action in Vero cells; Vero cells, Shiga toxin protein synthesis inhibition reporter; inhibition, % at 38.7 µM; 9.2% of 290,000 active; AID 2315; in the data active = inhibition mostly above about 28%, no sharp cut-off; inactive = mostly below about 43%
Cycloheximide cs – counter-screen for Shiga toxin inhibitors: cycloheximide protein synthesis inhibition | cell reporter, cycloheximide protein synthesis inhibition counterscreen | max response, % | 12% of 300,000 active; in the data active = max response mostly above about 13%, no sharp cut-off; inactive = mostly below about 14%; also: read at 38.3 µM for the half of the compounds with a filed dose
Pf growth 48h – inhibits P. falciparum growth in the first generation, 48 h; Potency, µM (titrated, usually from 28.7 µM), most hits filed as inhibitors; P. falciparum luciferase growth in erythrocytes, 48 h; AID 504832; 5.9% of 310,000 active
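A one-generation exposure of luciferase-tagged malaria parasites in RPMI 1640/Albumax erythrocyte culture, 37 C and 5% CO2. Inhibition is inferred from decreased luminescence after adding detection reagent.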
Large screens that a line does not name were inactive. Unless noted, calls follow the shape of the dose curve; as a rule, active = well fitted inhibition curve with a large enough effect; inconclusive = small, poorly fitted or top-dose-only effect, or another doubt; inactive = no such curve, though single readings can be large or run the other way.

C[C@H](CCC(=O)O)[C@H]1CC[C@@H]2[C@@H]3CC[C@H]4C[C@@H](O)CC[C@@]4(C)[C@@H]3C[C@H](O)[C@@]21C	none (no result: Pf growth 96h, Shiga toxin inh, Cycloheximide cs, Pf growth 48h)
C/C(=N\NC(=O)c1ccc(C)cc1C)c1ccc2c(c1)Nc1ccccc1S2	Shiga toxin inh 40, Cycloheximide cs 30
COc1ccc(C(=O)NNC(=O)c2ccccn2)cc1	none
COc1ccc(OCC(=O)Nc2nonc2NC(=O)COc2ccc(OC)cc2)cc1	Pf growth 96h 9.28µM
CC1(C)N=C(c2cccc(F)c2)C(=O)N1	none
CN(C(=O)c1ccc(NC(=O)Cc2cccc(NC(=O)C3CCN(C(=O)CCc4ccccc4)CC3)c2)cc1)C1CCCC1	Pf growth 96h 1.85µM, Pf growth 48h 9.28µM (no result: NS1 function inh, Shiga toxin inh, Cycloheximide cs)
NC(N)=Nc1nc(-c2ccccc2)c2ccccc2n1	Pf growth 48h 11.7µM
Cc1cccc(NCc2nc3ccccc3n2Cc2ccccc2)c1	Pf growth 96h inconclusive (no result: Pf growth 48h)
O=S(=O)(Cc1cc(-c2ccccc2)no1)c1ccccc1	Shiga toxin inh 65, Cycloheximide cs 34
Cc1cc(C)c(/C=N/n2c(C)cc(C)c(C#N)c2=O)c(C)c1	Pf growth 96h 10.4µM, Pf growth 48h inconclusive
O=C(c1ccc2nc(Cc3cccc(Cl)c3)oc2c1)N1CCC[C@H]1CO	none
COc1ccc(-c2cc(C(=O)N/N=C(\C)c3ccco3)c3ccccc3n2)c(OC)c1	Pf growth 96h 13µM, Pf growth 48h 9.3µM
COc1ccc(C(=O)COC(=O)c2cccnc2SC)cc1	Pf growth 96h inconclusive, Cycloheximide cs 30
COc1cc(-c2nc3ccccn3c2/N=C/c2cccc(OC)c2O)ccc1O	Cycloheximide cs 23 (no result: NS1 function inh)
Cc1cccc(N/C(N)=N/c2nc(C)cc(=O)[nH]2)c1	none
CCCCCCCNC(=O)C1(CC2CC(c3ccc(Cl)cc3)=NO2)CCN(C(=O)Cc2ccc(F)cc2)CC1 (configuration not stated)	Pf growth 96h 12µM
COC(=O)c1cccc(NC(=O)CSc2nnc(C)n2C)c1	none
CCOc1ccc(CCNC(=O)COC(=O)COc2ccccc2C)cc1OCC	none (no result: NS1 function inh, Shiga toxin inh, Cycloheximide cs)
Cc1ccc(C(=O)c2cc([N+](=O)[O-])ccc2N2CCOCC2)c(C)c1	Pf growth 96h 10µM, Pf growth 48h inconclusive
COc1ccc(NC(=O)c2ccc(OC(F)F)cc2)cc1Cl	Shiga toxin inh active, Cycloheximide cs 47.4
O=C(Nc1ccccc1F)c1coc(=O)c(Br)c1	Shiga toxin inh active, Cycloheximide cs 51 (no result: NS1 function inh)
COC(=O)c1ccc(Cn2cc(Cl)cn2)cc1	none (no result: Pf growth 96h)
CN1CCN(C=Nc2nc3ccccc3nc2N2CCCC2)CC1	none
CC(C)C(C)NC(=O)Cn1cnc2c(oc3ccccc32)c1=O (configuration not stated)	Cycloheximide cs 17
CCC(C)c1c(O)nc(SCC(=O)N2CCCCCC2)[nH]c1=O (configuration not stated)	Pf growth 48h inconclusive
CCOC(=O)N1CCN(C(=O)CSc2nc3c([nH]c4ccccc43)c(=O)n2CCOC)CC1	Pf growth 96h 11.7µM, Pf growth 48h inconclusive
COc1ccc(CC(=O)OCC(=O)Nc2ccc(N3CCOCC3)cc2)cc1	Pf growth 96h inconclusive, Pf growth 48h inconclusive
COc1ccc(CN(CC2CCCO2)S(=O)(=O)c2ccc(-n3cnnn3)c(OC)c2)cc1 (configuration not stated)	none
N/C(=N\c1nc2ccccc2o1)NC(=O)c1cccc(Cl)c1	none
COc1cc(OC)c(OC)cc1CNC(=O)c1cc(S(=O)(=O)N2CCOCC2)ccc1F	Pf growth 48h inconclusive (no result: NS1 function inh, Shiga toxin inh, Cycloheximide cs)
COCCN(C(=O)C(F)(F)F)C(C(=O)NC1CCCCC1)c1ccco1 (configuration not stated)	Pf growth 96h 11.7µM
CCOc1cc(/C=N/NC(=O)c2nn(C)cc2Br)ccc1OCc1ccccc1	Pf growth 96h inconclusive
CC1CCN(C(=O)CNC(=O)CNS(=O)(=O)c2ccccc2)CC1	Pf growth 96h inconclusive
Cc1csc(N2CCN(c3cc4c(cc3Cl)nc(-c3ccncc3)n4CCCN3CCCC3)CC2)n1	Pf growth 96h 3.7µM, Pf growth 48h inconclusive
CC(C)(C)n1nnnc1C(c1cccnc1)N(Cc1ccccc1)Cc1ccco1 (configuration not stated)	Pf growth 96h 1.85µM, Pf growth 48h 2.94µM
O=C1/C(=C/c2cccnc2)CCc2c1[nH]c1ccccc21	Pf growth 96h inconclusive, Shiga toxin inh 67.9, Cycloheximide cs 47.7
CC(=O)c1cccc(Nc2cc(C)nc3c(C)cc(C)cc23)c1	Pf growth 96h inconclusive, Pf growth 48h 9.3µM
c1ccc(COC[C@@H]2CO2)cc1	none (no result: NS1 function inh, Pf growth 96h, Pf growth 48h)
CC(C)n1c(=O)c(C=Nc2ccc(F)cc2)c(O)n(Cc2ccco2)c1=O	Pf growth 96h inconclusive, Pf growth 48h 15µM
Cc1ccc(CN(CC(=O)N/N=C/c2ccco2)S(=O)(=O)c2ccc(C)cc2)cc1	none (no result: Pf growth 48h)
CCOc1ccc(NC(N)=O)cc1	none (no result: Pf growth 96h)
CCC(=O)N1CCc2cc(Br)cc(S(=O)(=O)NCc3ccco3)c21	Pf growth 96h inconclusive, Shiga toxin inh 106, Cycloheximide cs 35, Pf growth 48h inconclusive
COC(=O)c1cnc(SCc2ccc(C)cc2)n1C	Cycloheximide cs 32
NCCc1c(-c2ccccc2)n(-c2ccccc2)c2ccccc12	Pf growth 96h inconclusive, Pf growth 48h 15µM (no result: NS1 function inh)
Nc1nnnn1CC(=O)N/N=C/C=C/c1ccccc1	none
O=C(OCC(=O)N1CCOCC1)c1ccc2c(c1)OCCO2	none
COc1ccc(-c2cc3ncnc(Cl)c3s2)cc1	Cycloheximide cs 32.6
Cc1cccc(NC(=O)CCn2ccnc2C)c1	Shiga toxin inh 50, Cycloheximide cs 21
O=C(Nc1nc2c(s1)CCc1ccccc1-2)c1ccco1	Pf growth 96h inconclusive, Shiga toxin inh 81, Cycloheximide cs 50, Pf growth 48h inconclusive
CCN(CC)C(=O)CC(c1ccc(N(C)C)cc1)c1c(OC)cc(OC)c2ccc(=O)oc12 (configuration not stated)	Pf growth 96h 10µM, Pf growth 48h 8.3µM
Cc1ccn(CC(=O)N2CCCC(Nc3ccc(F)c(F)c3)C2)n1 (configuration not stated)	Pf growth 48h inconclusive
O=C(NCCCN1CCOCC1)c1ccc2c(c1)N(Cc1ccc(Cl)cc1)C(=O)c1ccccc1S2=O (configuration not stated)	NS1 function inh inconclusive, Pf growth 48h inconclusive
CC(C)CNC(=S)N(Cc1ccco1)Cc1cc2cc3c(cc2[nH]c1=O)OCCO3	Pf growth 48h inconclusive
CCC(C)NC(=O)Nc1ccc(F)c(Cl)c1 (configuration not stated)	Cycloheximide cs 22.6
COc1cc(NC(=O)c2cc(C)on2)cc(C(=O)Nc2cccc(C(F)(F)F)c2)c1	Pf growth 96h inconclusive, Pf growth 48h inconclusive
CCOc1ccc(N(CC(=O)NCc2ccccc2OC)S(C)(=O)=O)cc1	Shiga toxin inh 91.7, Cycloheximide cs 42.6 (no result: Pf growth 96h)
O=c1cc(-c2ccncc2)oc2ccccc12	none (no result: Pf growth 48h)
CN(Cc1ccccc1)Cc1nc2c(c(=O)n(C)c(=O)n2C)n1CCCc1ccccc1	Pf growth 96h 10µM
CC(=O)CCC(=O)N1CCCC(CNC(=O)c2ccc(-c3ccccc3)cc2)C1 (configuration not stated)	Pf growth 96h inconclusive, Shiga toxin inh 42, Cycloheximide cs 21
OC(CN1CCN(c2ccccc2)CC1)c1ccc2c(c1)CCN2 (configuration not stated)	NS1 function inh inconclusive, Pf growth 96h 9.3µM
